# Source: the supplement of paper PMC10338343
# ± gives the standard deviation.
# Test system: MILI (PIWIL2) piRISC loaded with L1MC piRNA (26 nt)
# Experiment: pre-steady-state target cleavage rate (min^-1); guide: L1MC piRNA 5'p-UAACUAAAUACUAUGCAAGCUGUAGG; MIWI and MILI are mouse PIWI proteins and EfPiwi is from a freshwater sponge; tags in brackets are library labels; higher = faster piRNA-guided slicing of the target
# Settings: auxiliary factor: 500 nM mouse GTSF1
# In short: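 Cleave-'n-Seq: a transcribed, DNA-blocked target RNA library (0.1 nM) was mixed with 1 nM active affinity-purified piRISC carrying one synthetic guide, with or without 500 nM GTSF1 partner protein, in HEPES–potassium acetate buffer at 33 °C for 0–8 or 0–960 min. Uncleaved targets were sequenced and normalised to depth and to weakly complementary targets. Three trials were pooled, and k3 was capped at 0.0001 min^-1. The pre-steady-state cleavage rate came from a burst-and-steady-state fit.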
row,Sequence,pre-steady-state target cleavage rate
1,UCCUGGUACAGCAUGCAUAGAAUUUAGUUA,0.197 ± 0.07
2,UCCUGGAUGUCGAAGCAUAGUAUUUAUGUUA,0.022 ± 0.0065
3,UCCUGGAUGUCGAAGCAUAGUAUUUAUUUA,0.0073 ± 0.0034
4,UCCUGGAUGUGCAACCAUAGUAUUUAGUAA,0.00554 ± 0.0027
5,UCCUGGAAGUCCUUGCAUAGUAUUUACAAA,0.0598 ± 0.018
6,UCCUGGAUGUCCAUGCAUAGUAUUUAGAUA,0.0163 ± 0.0062
7,UCCUGGAUGUCGUUGCAAAGUAUUUUGUUA,0.0092 ± 0.0056
8,UCCUGGAUGUCGUUGGAUAGUAUUUAGUUA,0.0108 ± 0.0042
9,UCCUGGAAGUCCUUGCAUAGUAUUUUCAAA,0.0197 ± 0.0079
10,UCCUCCUACAGGAAGCAUAGUAUUUUCAAA,0.0352 ± 0.012
11,UCCUGGAUGUCGAAGCAUAGUCUUUAGUUA,0.0102 ± 0.0051
12,UCCUGGUACAGCUUGGAUAGUAUUUAGAUA,0.118 ± 0.038
13,UCCUGGAUGAGCUUCCAUUGUAUUUAGUUA,0.0518 ± 0.016
14,UCCUGGAUGUCCUUGCUUAGUAUUUAGUAA,0.0426 ± 0.013
15,UCCUGGUACAGCUUGCAUAGAAUAUAGUUA,0.102 ± 0.028
16,UCCUGGAUGAGCUUGCAUAGUUUUUACUUA,0.00548 ± 0.0051
17,UCCUGGAUGUGCUUGGAUAGUAUUUUGUUA,0.0685 ± 0.02
18,UCCUGGAUCAGGUUGCAUAGUAUUUACUUA,0.117 ± 0.029
19,UCCUGGAUGAGCUUGGAUAGUAUUAAGUUA,0.0932 ± 0.022
20,UCCUGGAUGUCCUUGCAUAGUAUAUAGAUA,0.0132 ± 0.0063

row,Sequence,pre-steady-state target cleavage rate
1,UCCUGGAAGAGCUUGCAUAGUAUUUACUUA,0.0737 ± 0.02
2,UCCUGGAUGUCCUUGCUUAGUAUUUAGAUA,0.0358 ± 0.0092
3,UCCUGGAUCAGGAUGCAUAGUAUUUACAAA,0.0127 ± 0.0048
4,UCCUGGAUCAGCUUGCAAAGAAUUUAGUUA,0.0118 ± 0.0054
5,UCCUGGAUGUCGAACCAUAGUAUUUACAAA [g5:g15:cont:t1A],< 0.0001
6,UCCUGGAUGUGCUUGCUUAGUAUUUUGUUA,0.0645 ± 0.017
7,UCCUGGAUGUGCUUGCAUACUAUUUUGUUA,0.00854 ± 0.0058
8,UCCUGGAUCAGCUUGCAUUCUAUUUAGUAA,0.0151 ± 0.0057
9,UCCUGGAACACGAUGCAUAGUAUUUAGAAA,0.072 ± 0.018
10,UCCUGGAUGAGCUUGCAUAGUAUUAUCAAA,0.00461 ± 0.0034
11,UCCUGGAUGUGCUUGCAAACUAUUUAGUUA,0.00852 ± 0.0038
12,UCCUGGAUGUGCUUGCAUAGUUAAUAGUUA,0.00482 ± 0.0042
13,UCCUGGUUCAGCUUGCAUAGUAUUUACAAA,0.0698 ± 0.021
14,UCCUGGAUGAGCUUGCAUAGUUUUUAGUAA,0.0181 ± 0.0068
15,UCCUGGAUGUCCUUGCAUAGCAUUUAGUUA,0.0257 ± 0.0079
16,UCCUGGAACAGCUUGCAUAGUAUAAUGUAA,0.014 ± 0.0065
17,UCCUGCUACAGCUUCGAUAGUAUUUAGAAA,0.0541 ± 0.017
18,UCCUGGAUGUCGAACCAUAGUAUUUGAGUUA,< 0.0001
19,UCCUGGAACAGCUUGCAAAGAAUUUAGUUA,0.102 ± 0.037
20,UCCUGGAUGUCCUUGCAUAGUAUUUAUUA,0.0219 ± 0.0073
